Reference: PubChem BioAssay (NCI)
This is part of a sample that, as a whole, favours compounds with a hit. Of some 79,000 tested, about 15% had one in any assay. Active and inactive are the calls of the source. Rule as the data show it: active = growth inhibition above about 70%; inactive = the rest.

Legend:
[1] = NCI Yeast Anticancer Drug Screen. Data for the rad52 strain (AID 147);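 also: 0% = growth of vehicle-treated control cultures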; conditions: S. cerevisiae rad52 mutant growth inhibition, stronger effect = higher value
In short: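 Screen used a yeast mutant impaired in DNA repair. After compound exposure, growth was measured. Values reflect inhibition compared with vehicle-treated cells.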

[2] = NCI Yeast Anticancer Drug Screen. Data for the wt1 strain (AID 149);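 also: 0% = growth of vehicle-treated wt1 cultures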; conditions: S. cerevisiae wt1 strain (SPY 50644) growth inhibition, stronger effect = higher value
In short: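 Yeast wt1 strain exposed to compounds; growth inhibition measured relative to vehicle-treated controls.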

[3] = NCI Yeast Anticancer Drug Screen. Data for the mgt1 strain (AID 153); conditions: S. cerevisiae mgt1 mutant growth inhibition, stronger effect = higher value
In short: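 Genetically defined yeast (mgt1) treated with compound; inhibition of growth expressed against vehicle-treated controls.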

[4] = NCI Yeast Anticancer Drug Screen. Data for the rad50 strain (AID 155);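 also: 0% = growth of vehicle-only cultures of the same strain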; conditions: S. cerevisiae rad50 strain growth inhibition, stronger effect = higher value
In short: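 Yeast carrying a defined DNA repair defect were exposed to test compounds, and growth was compared with vehicle-treated controls to give percent inhibition.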

[5] = NCI Yeast Anticancer Drug Screen. Data for the mec2-1 strain (AID 157); conditions: S. cerevisiae mec2-1 strain, stronger effect = higher value
In short: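 Readout is yeast growth inhibition, normalised to vehicle-treated controls, in the mec2-1 strain exposed to compound.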

[6] = NCI Yeast Anticancer Drug Screen. Data for the rad14 strain (AID 159);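 also: 0% = growth of vehicle-treated control cultures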; conditions: S. cerevisiae rad14 strain growth inhibition, stronger effect = higher value
In short: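 Yeast cells carrying a defined DNA-repair defect were exposed to compounds, and growth inhibition was calculated relative to vehicle-treated control cultures.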

[7] = NCI Yeast Anticancer Drug Screen. Data for the sgs1 mgt1 strain (AID 161);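 also: 0% = growth of cultures given vehicle only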; conditions: S. cerevisiae sgs1 mgt1 strain, stronger effect = higher value
In short: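 Yeast cells carrying a defined DNA-repair defect were exposed to test compounds. Growth inhibition was measured relative to vehicle-treated controls.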

[8] = NCI Yeast Anticancer Drug Screen. Data for the CLN2oe strain (AID 163);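 also: 0% = growth of vehicle-only control cultures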; conditions: S. cerevisiae CLN2oe strain, stronger effect = higher value
In short: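 Values reflect how much compound exposure reduced yeast growth, referenced to vehicle-exposed cells. Assay organism is a strain with a defined genetic change affecting cell-cycle control.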

[9] = NCI Yeast Anticancer Drug Screen. Data for the cln2 rad14 strain (AID 165);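 also: 0% = growth equal to vehicle treated cultures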; conditions: S. cerevisiae cln2 rad14 strain, stronger effect = higher value
In short: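 Relative to vehicle controls, growth inhibition of compound-treated cln2 rad14 yeast was recorded.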

[10] = NCI Yeast Anticancer Drug Screen. Data for the bub3 strain (AID 167); conditions: S. cerevisiae bub3 mutant strain, stronger effect = higher value
In short: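 Compounds were applied to a genetically altered yeast strain carrying a cell-cycle control defect. Growth inhibition was scored against vehicle-treated controls.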

[11] = NCI Yeast Anticancer Drug Screen. Data for the wt2 strain (AID 169);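 also: 0% = growth of vehicle-treated yeast cultures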; conditions: S. cerevisiae wt2 strain growth inhibition, stronger effect = higher value
In short: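 Values express reduction in yeast growth under compound treatment, referenced to vehicle-treated cells.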

[12] = NCI Yeast Anticancer Drug Screen. Data for the mlh1 strain (AID 171);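 also: 0% = growth of vehicle-treated control cultures of the same strain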; conditions: S. cerevisiae mlh1 strain growth inhibition, stronger effect = higher value
In short: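 Steps: expose the defined-mutant yeast strain to compound; expose a parallel culture to vehicle; measure growth; express compound effect as inhibition relative to the vehicle culture.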

[13] = NCI Yeast Anticancer Drug Screen. Data for the sgs1 strain (AID 173);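 also: 0% = growth of vehicle-only control cultures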; conditions: S. cerevisiae sgs1 mutant, stronger effect = higher value
In short: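 Treat defined-mutant yeast with compound; measure growth; calculate inhibition relative to vehicle-treated cells.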

[14] = NCI Yeast Anticancer Drug Screen. Data for the mlh1 rad18 strain (AID 175); conditions: S. cerevisiae mlh1 rad18 strain growth inhibition, stronger effect = higher value
In short: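 Test agents were incubated with a yeast strain of defined genotype (DNA damage repair defect). Inhibition of growth was derived by comparison with vehicle-exposed cultures.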

[15] = NCI Yeast Anticancer Drug Screen. Data for the rad18 strain (AID 177); conditions: S. cerevisiae rad18 mutant growth inhibition, stronger effect = higher value
In short: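 A genetically defined yeast mutant impaired in DNA damage repair was treated with test compounds, then its growth was measured against cultures receiving vehicle alone.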

[16] = at 5.0 µM (retest, dose inferred, filed as 0.5)
[17] = at 50.0 µM (retest, dose inferred, filed as 5.0)

Measured: growth inhibition

COC(=O)c1c(C)ccc2c(O)c3c(cc12)C(=O)c1c2c(cc(O)c1C3=O)C1(C)OC(C)(O2)C(O)C(N(C)C)C1O (stereo not drawn)
inactive: [1]; at 1.2 µM 2% | [1]; at 3.7 µM 17% | [1]; at 11.0 µM 68% | [2]; at 1.2 µM 5% | [2]; at 3.7 µM 1% | [2]; at 11.0 µM 22% | [3]; at 1.2 µM 0% | [3]; at 3.7 µM 10% | [3]; at 11.0 µM 23% | [4]; at 1.2 µM 4% | [4]; at 3.7 µM 35% | [4]; [16] 10% | [5]; at 1.2 µM -3% | [5]; at 3.7 µM 3% | [5]; [16] 6% | [6]; at 1.2 µM 0% | [6]; at 3.7 µM 18% | [7]; [16] -11% | [8]; at 1.2 µM -7% | [8]; at 3.7 µM 0% | [8]; at 11.0 µM 39% | [9]; [16] 39% | [10]; at 1.2 µM -4% | [10]; at 3.7 µM -2% | [10]; [16] -19% | [10]; at 11.0 µM 64% | [11]; at 1.2 µM -1% | [11]; at 3.7 µM 4% | [11]; at 11.0 µM 39% | [12]; at 1.2 µM 2% | [12]; at 3.7 µM 19% | [12]; at 11.0 µM 68% | [13]; at 1.2 µM 0% | [13]; at 3.7 µM 7% | [13]; at 11.0 µM 44% | [14]; [16] 1% | [15]; at 1.2 µM 1% | [15]; at 3.7 µM 25%
active: [1]; at 33.0 µM 94% | [1]; at 100.0 µM 91% | [2]; at 33.0 µM 79% | [2]; at 100.0 µM 94% | [3]; at 33.0 µM 95% | [3]; at 100.0 µM 94% | [4]; at 11.0 µM 90% | [4]; at 33.0 µM 92% | [4]; [17] 98% | [4]; at 50.0 µM 97% | [4]; at 100.0 µM 84% | [5]; at 11.0 µM 70% | [5]; at 33.0 µM 97% | [5]; [17] 98% | [5]; at 50.0 µM 95.5% | [5]; at 100.0 µM 88% | [6]; at 11.0 µM 98% | [6]; at 33.0 µM 95% | [6]; at 100.0 µM 89% | [7]; [17] 95% | [7]; at 50.0 µM 97.8% | [8]; at 33.0 µM 94% | [8]; at 100.0 µM 92% | [9]; [17] 97% | [9]; at 50.0 µM 92.9% | [10]; at 33.0 µM 96% | [10]; [17] 98% | [10]; at 50.0 µM 95.7% | [10]; at 100.0 µM 89% | [11]; at 33.0 µM 97% | [11]; at 100.0 µM 94% | [12]; at 33.0 µM 97% | [12]; at 100.0 µM 95% | [13]; at 33.0 µM 96% | [13]; at 100.0 µM 91% | [14]; [17] 98% | [14]; at 50.0 µM 96.5% | [15]; at 11.0 µM 80% | [15]; at 33.0 µM 95% | [15]; at 100.0 µM 88%
